# The full list was thinned out, with hits kept by preference.
# RE007 growth inh = qHTS Assay for Inhibitors of the HIV-1 protein Vpr. S. pombe RE007 Vpr strain, BacTiter-Glo ATP luminescence, 24 h. AID 651644, 2012. Potency, µM (titrated, usually from 92.2 µM), for the others: at the highest dose activity change, negative = less growth, hits mostly inhibitors. actives 0.21% (n = 360,000); active = well fitted falling curve with a large enough effect; inconclusive = small, poorly fitted or top-dose-only effect; inactive = no such curve, though single readings can be large or run the other way; note: potency is the fitted concentration of half-maximal effect; % is set by controls: 0 for no effect and ±100 for the full control effect; nearly all actives have a fitted effect of over 50% in size
#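 Fission yeast RE007 carrying one integrated HIV-1 vpr copy, seeded at OD 0.01 in PMG+AL medium with 23 nL pinned compound. Grown 24 h at 30 degrees; viability read by BacTiter-Glo luminescence after 5 min.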
# Tb PYK inh = qHTS of Trypanosoma Brucei Inhibitors; pyruvate kinase (Trypanosoma brucei), Q57TT1; TbPYK enzyme, Kinase-Glo Plus ATP luminescence, 45 min; Potency, µM (top dose mostly 76.8 µM), for inactives: top-dose activity, negative = inhibition, usual class: inhibitors; actives 0.12% (n = 410,000); note: potency is the fitted concentration of half-maximal effect; % is set by controls: 0 for no effect and ±100 for the full control effect; nearly all actives have a fitted effect of over 50% in size
#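 Enzyme and substrate buffer are dispensed first and compound is pin-transferred. ADP at 130 uM final then starts the reaction, which runs 45 min at room temperature. Detection reagent is added for 10 min before luminescence is imaged.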
# Shiga toxin inh = A qHTS for Small Molecule Inhibitors of Shiga Toxin. Vero cells, Shiga toxin protein synthesis inhibition reporter. inhibition, % at 38.7 µM. actives 9.2% (n = 290,000); in the data active = inhibition mostly above about 28%, no sharp cut-off; inactive = mostly below about 43%; note: 0% is about no effect
# Giardia FBPA inh = qHTS Assay for Inhibitors of Fructose-1,6-bisphosphate Aldolase from Giardia Lamblia | purified Giardia FBPA | Potency, µM (top dose mostly 59.6 µM), inactives show at the top dose activity, negative = inhibition, actives largely listed as inhibitors | actives 0.71% (n = 290,000) | AID 2451, 2010; note: potency is the fitted concentration of half-maximal effect; % is set by controls: 0 for no effect and ±100 for the full control effect; nearly all actives have a fitted effect of over 55% in size
# Target sequence (A8B2U2 whole entry, looked up): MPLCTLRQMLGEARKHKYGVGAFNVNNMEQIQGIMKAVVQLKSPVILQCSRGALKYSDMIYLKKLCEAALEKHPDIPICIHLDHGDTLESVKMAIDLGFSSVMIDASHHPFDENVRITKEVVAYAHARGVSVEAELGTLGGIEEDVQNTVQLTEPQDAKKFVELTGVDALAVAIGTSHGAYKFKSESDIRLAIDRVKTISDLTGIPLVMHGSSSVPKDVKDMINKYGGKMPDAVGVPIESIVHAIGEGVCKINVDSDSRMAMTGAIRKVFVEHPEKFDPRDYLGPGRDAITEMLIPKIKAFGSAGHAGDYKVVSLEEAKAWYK
#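 Giardia FBPA (40 nM reagent) was preincubated 10 min at RT with compound (up to 57.5 uM final), then substrate plus GAPDH/TPI/NAD/arsenate coupling system with diaphorase/resazurin was added; resorufin fluorescence (525/598 nm) was read after 20 min.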
# LmPK inhibitor = qHTS Assay for Inhibitors of Leishmania Mexicana Pyruvate Kinase (LmPK). AID 1721, 2009. purified LmPK, Kinase-Glo ATP luminescence, 1 h. Potency, µM (series often up to 57.5 µM), for the others: top-dose activity change, negative = inhibition, hits mostly inhibitors. actives 0.37% (n = 290,000); note: potency is the fitted concentration of half-maximal effect; % is set by controls: 0 for no effect and ±100 for the full control effect
#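 Pyruvate kinase activity monitored as ATP production (luciferase luminescence). Conditions: 0.1 nM enzyme, 0.5 mM PEP, 0.1 mM ADP, 1 h, RT; normalized against uninhibited and no-enzyme wells.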
# Cycloheximide cs = Cycloheximide Counterscreen for Small Molecule Inhibitors of Shiga Toxin | cell reporter, cycloheximide protein synthesis inhibition counterscreen | max response, % | actives 12% (n = 300,000) | AID 2314, 2010; in the data active = max response mostly above about 13%, no sharp cut-off; inactive = mostly below about 14%; note: read at 38.3 µM for the half of the compounds with a filed dose; 0% is about no effect
# Active calls of the source: *; ? = inconclusive; · = not tested or not shown; [ ] = another dose, or the depositor's remark. Unless noted, calls come from the whole dose curve; as a rule, active = well fitted curve in the direction sought with a large enough effect; inconclusive = small, poorly fitted or top-dose-only effect, or another doubt; inactive = no such curve, though single readings can be large; an effect the other way counts as inactive or inconclusive.
SMILES,RE007 growth inh,Tb PYK inh,Shiga toxin inh,Giardia FBPA inh,LmPK inhibitor,Cycloheximide cs
COc1cc(/C=N/NC(=O)c2cccnc2)ccc1OC(=O)c1ccc([N+](=O)[O-])cc1,6%,0%,-5,-1%,0%,-3
Cc1cccc(Oc2ccc(Cl)cc2N)c1,-1%,-3%,89*,-8%,3%,34*
Cc1cccc(-c2noc(C3CC(=O)N(c4ccc5c(c4)OCCO5)C3)n2)c1 (stereo unspecified),·,-3%,·,·,·,·
CCc1ccc(CN(C(=O)c2oc3ccccc3c2C)C2CCS(=O)(=O)C2)cc1 (stereo unspecified),18%,-12%,-3,-1%,-3%,-2
Cc1ccccc1-n1nnnc1SCc1ncc(-c2ccccc2)o1,0%,-10%,-2,-10%,4%,8
CSc1ccccc1C(=O)Nc1ccc2c(c1)OCCO2,?,4%,64,-2%,-20%,23
Cn1nccc1C(=O)Nc1ccc2c(c1)OCO2,-9%,-17%,107*,·,-26%,28*
CCCCCCCCCCOc1cc(OCCCCCCCCCC)cc(N(CC(=O)O)CC(=O)O)c1,·,·,20,-4%,·,-6
Cc1c(C)c2ccc(OCC(=O)Nc3nccs3)cc2oc1=O,-6%,4%,78*,·,-1%,45*
Cc1ccc(N2CCN(/N=C/c3sccc3C)CC2)cc1,-6%,-5%,10,6%,10%,12*
CC(C)OC(=O)NCCOC(=O)Nc1ccc(Cl)cc1,1%,5%,24,-2%,5%,5
O=C(COC(=O)C1CC(=O)N(c2ccc3c(c2)OCCO3)C1)NC1CCCc2ccccc21 (stereo unspecified),-14%,-8%,45*,3%,1%,20*
CC(=O)OC1CCC2(C)C(=CCC3C2CCC2(C)C(C(C)=O)CCC32)C1 (stereo unspecified),·,2%,·,·,·,·
CC(C)Cc1cc(C(=O)Nc2cccc(O)c2)no1,-18%,-12%,13,1%,?,10
c1ccc(-n2ncc3c2ncn2nc(-c4ccco4)nc32)cc1,-8%,-14%,46*,3%,-1%,38*
COC(=O)c1ccc(NC(=S)NN2CCCCC2c2cccnc2)cc1 (stereo unspecified),-14%,4%,33,-19%,2%,14*
O=C(Nc1ccc(CN2CCOCC2)cc1)c1ccc(Br)o1,-9%,-1%,69*,-2%,-4%,43*
COC(=O)[C@H](Cc1ccccc1)NC(=O)N1CCN(c2ccc(F)cc2)CC1,18%,4%,4,-1%,-2%,2
O=C(O)Cc1c[nH]c2ccccc12,0%,-2%,·,·,·,·
COc1ccc2nc(NC(=O)CN(C)S(=O)(=O)c3cccs3)sc2c1,-13%,2%,58*,-3%,-2%,23*
COc1cccc(CNn2cnnc2)c1O,21%,1%,-11,-6%,5%,1
Cc1cc(C(=O)Nc2ccc3c(c2)OCO3)no1,-16%,-8%,10,·,-6%,8
C/C1=C2/[N-]C(C(CC(N)=O)[C@@]2(C)CCC(=O)NCC(C)OP(=O)([O-])O[C@H]2[C@@H](O)[C@@H](n3cnc4cc(C)c(C)cc43)O[C@@H]2CO)[C@]2(C)N=C(/C(C)=C3N=C(/C=C4N=C1C(CCC(N)=O)C\4(C)C)[C@@H](CCC(N)=O)[C@]\3(C)CC(N)=O)[C@@H](CCC(N)=O)[C@]2(C)CC(N)=O.CC(=O)O.[Co] (stereo partly specified),·,-10%,·,·,·,·
COc1ccc(/C=C(\C#N)C(=O)Nc2cccc(C)n2)cc1,2%,1%,36*,1%,-5%,25*
Cc1cccc(-c2cc(C(=O)N3CCCc4ccccc43)c3ccccc3n2)c1,-7%,-10%,7,5%,4%,22*
COc1ccc(NC(=S)Nc2ccc3snnc3c2)cc1,4%,-12%,34*,?,6%,24*
Cc1ccc2c(Cl)c(C(=O)NCCc3ccccc3)sc2c1,-14%,-3%,124*,1%,-5%,48*

# Screens as filed in PubChem.
